From PubChem BioAssay
In the library only some 19% were active in any assay of this set; here they are far more common.
Lassa entry inh = inhibitors of Lassa virus binding or cell entry. Lassa virus pseudotype entry inhibition, cell reporter. Potency, µM (titrated, usually from 37.9 µM), inactives show top-dose activity change, negative = inhibition, most hits filed as inhibitors. hit rate 1.2% among 300,000. AID 540256; calls by dose curve; tested in HEK293 cells; note: potency is the fitted concentration of half-maximal effect; % is set by controls: 0 for no effect and ±100 for the full control effect; nearly all actives have a fitted effect of over 50% in size
CHX counter-1 = counter-screen for Shiga toxin inhibitors: cycloheximide protein synthesis inhibition | hit rate 12% among 300,000 | max response, % | cell reporter, cycloheximide protein synthesis inhibition counterscreen | AID 2314; in the data active = max response mostly above about 13%, no sharp cut-off; inactive = mostly below about 14%; note: read at 38.3 µM for the half of the compounds with a filed dose; 0% is about no effect
Pf growth 48h = P. falciparum growth inhibition at 48 hours (one generation); P. falciparum luciferase growth in erythrocytes, 48 h; Potency, µM (highest dose often 28.7 µM), inactives show top-dose activity change, negative = inhibition, most hits filed as inhibitors; AID 504832; hit rate 5.9% among 310,000; note: potency is the fitted concentration of half-maximal effect; % is set by controls: 0 for no effect and ±100 for the full control effect
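First compound was added to culture medium, then infected red cells at 0.1% parasitemia and 2% hematocrit (final). After incubation at 37 C under 5% CO2, luciferase detection reagent was dispensed and light output recorded.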
MARV entry inh = inhibitors of Marburg virus binding or cell entry. AID 540276. hit rate 1.8% among 300,000. Marburg virus pseudotyped entry inhibition, cell reporter. Potency, µM (top dose mostly 37.8 µM), for inactives: at the top dose activity change, negative = inhibition, most hits filed as inhibitors; calls by dose curve; tested in HEK293 cells; note: potency is the fitted concentration of half-maximal effect; % is set by controls: 0 for no effect and ±100 for the full control effect
Shiga toxin inh = Shiga toxin inhibition. Vero cells, Shiga toxin protein synthesis inhibition reporter. hit rate 9.2% among 290,000. inhibition, % at 38.7 µM; in the data active = inhibition mostly above about 28%, no sharp cut-off; inactive = mostly below about 43%; note: 0% is about no effect
Pf growth 96h = inhibits malaria parasite growth, 96 h; Potency, µM (top dose mostly 28.7 µM), inactives show at the highest dose activity change, negative = inhibition, most hits filed as inhibitors; AID 504834; hit rate 6.9% among 320,000; P. falciparum luciferase reporter growth, 96 h; note: potency is the fitted concentration of half-maximal effect; % is set by controls: 0 for no effect and ±100 for the full control effect
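P. falciparum expressing integrated firefly luciferase grown in erythrocytes (2% hematocrit, 0.05% parasitemia final) with compounds for 96 hours at 37 C, 5% CO2. Growth inhibition read as loss of luminescence after adding luciferase detection reagent.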
CHX counter-2 = affects protein synthesis reporter in cycloheximide counter-screen | Potency, µM (titrated, usually from 38.3 µM), for inactives: at the top dose activity (activation), hits mostly activators | Cycloheximide counterscreen, protein synthesis reporter, Shiga toxin assay | hit rate 3% among 510 | shares compounds with Shiga toxin inh | AID 2318; calls by dose curve; note: potency is the fitted concentration of half-maximal effect; 0% is about no effect
CLK4 cf ADPGlo = CLK4 (human) kinase inhibition, ADP-Glo confirmation; Potency, µM (titrated, usually from 80 µM), inactives show top-dose activity, negative = inhibition, usual class: inhibitors; hit rate 80% among 65; recombinant Clk4, RS peptide, ADP-Glo luminescence; AID 1969; shares compounds with Pf growth 48h
Target sequence (Q9HAZ1 whole entry, looked up): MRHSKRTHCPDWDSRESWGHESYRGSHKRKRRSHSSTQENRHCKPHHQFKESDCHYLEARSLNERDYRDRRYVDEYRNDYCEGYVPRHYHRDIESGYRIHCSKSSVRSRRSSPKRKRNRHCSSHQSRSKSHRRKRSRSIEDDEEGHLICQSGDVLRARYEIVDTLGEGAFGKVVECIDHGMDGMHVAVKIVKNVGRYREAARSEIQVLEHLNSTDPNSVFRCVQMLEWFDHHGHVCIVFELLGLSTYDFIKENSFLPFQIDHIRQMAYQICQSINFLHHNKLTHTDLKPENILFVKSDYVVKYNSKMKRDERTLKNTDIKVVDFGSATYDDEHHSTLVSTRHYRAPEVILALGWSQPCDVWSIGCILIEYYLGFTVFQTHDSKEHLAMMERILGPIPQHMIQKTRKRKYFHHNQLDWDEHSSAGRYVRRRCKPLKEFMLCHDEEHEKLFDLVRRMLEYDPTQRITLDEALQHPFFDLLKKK
CLK4 ADP FP = confirmation of human CDC-like kinase 4 (CLK4) inhibitors; shares compounds with Pf growth 48h; recombinant Clk4, ADP Transcreener FP, RS peptide; Potency, µM (highest dose often 80 µM), for the others: at the highest dose activity, negative = inhibition, usual class: inhibitors; hit rate 70% among 65; AID 1983
* marks the source's active call; other numbers are inactive results; ? = inconclusive; · = no result given; + = active, no number; ! = a repeat was not active; [ ] = remark or other dose. Unless noted, calls come from the whole dose curve; as a rule, active = well fitted curve in the direction sought with a large enough effect; inconclusive = small, poorly fitted or top-dose-only effect, or another doubt; inactive = no such curve, though single readings can be large; an effect the other way counts as inactive or inconclusive.

SMILES | Lassa entry inh | CHX counter-1 | Pf growth 48h | MARV entry inh | Shiga toxin inh | Pf growth 96h | CHX counter-2 | others
O=C(Nc1ccccc1C(=O)O)c1cncc(Br)c1 | 7% | -2 | 6% | 13% | -12 | · | ·
Cc1cc(C)n(Cc2ccc(C(=O)O)cc2)n1 | 4% | -2 | · | 8% | 4 | -18% | ·
COc1ccccc1NC(=O)Cn1cc(C(=O)c2ccco2)c2ccccc21 | ? | 5 | ? | ? | 60* | 8% | 2%
CCCCOc1ccc(CSC(=N)N)cc1Cl | 5% | 1 | ? | ? | 19 | ? | ·
Cc1sc(NC(=O)C2CCCC2)c(C#N)c1C | 3% | 1 | 33% | ? | 19* | 57% | 1%
Cc1csc(CNc2ncnc3ccc(-c4cccc(Cl)c4)cc23)c1 | · | · | 7.4µM* | · | · | 2.3µM* | · | CLK4 cf ADPGlo=13µM*;CLK4 ADP FP=?
CN1CCc2c(sc(NC(=O)c3ccc(S(=O)(=O)N4CCCC4)cc3)c2C(N)=O)C1 | · | -2 | ? | · | -28 | ? | ·
Cc1nc2cc(-c3ccccc3)nn2c(C)c1CCC(=O)N1CCN(c2ccccc2)CC1 | 10%[46.1 µM] | 10 | · | -2%[46.1 µM] | 12 | -47% | ·
COc1ccc(-c2cn3c(n2)sc2cc(C(=O)NC4CCCCCC4)ccc23)cc1 | -3%[46.1 µM] | · | · | · | · | · | ·
Cc1cccc(-c2ccc3ncnc(NCc4cc(C)cs4)c3c2)c1 | · | · | 12µM* | · | · | 9.3µM* | · | CLK4 cf ADPGlo=14µM*;CLK4 ADP FP=?
Cc1csc(CNc2ncnc3ccc(-c4ccco4)cc23)c1 | · | · | ? | · | · | 7% | · | CLK4 cf ADPGlo=-2%;CLK4 ADP FP=-9%
Cc1ccc(-n2c(C)c(C)c3c(N)ncnc32)cc1 | 13%[46.1 µM] | 2 | 21% | 16%[46.1 µM] | 34* | 13% | 2%
COc1cccc(-c2ccc3ncnc(NCc4cccnc4)c3c2)c1 | · | · | ? | · | · | ? | · | CLK4 cf ADPGlo=2.5µM*;CLK4 ADP FP=4.5µM*
Cc1ccc(S(=O)(=O)NC(=NC2CCCCC2)c2ccc(Cl)cc2)cc1 | -6% | -13 | -5% | -11%[46.1 µM] | 6 | 0% | ·
O=C(COc1ccccc1F)Nc1ccc2c(c1)CCC2 | 4% | · | · | ? | · | · | ·
c1cncc(CNc2ncnc3ccc(-c4ccco4)cc23)c1 | · | · | ? | · | · | ? | · | CLK4 cf ADPGlo=2.8µM*;CLK4 ADP FP=8.9µM*
CNc1ccc(/C=C(\CCC(=O)O)c2nc3ccccc3s2)cc1[N+](=O)[O-] | ? | 8 | -12% | -2% | 65* | ? | 1%
O=C(c1ccco1)N1CCN(c2nc(C3CC3)nc3c2nnn3Cc2ccccc2Cl)CC1 | ? | 6 | 6.6µM* | ? | + | -6% | 1%
O=C(NCCN1CCOCC1)C(=O)NCC1OCCN1S(=O)(=O)c1ccccc1 (stereo unspecified) | ? | 9 | 3% | 2%[46.1 µM] | 12* | ? | -1%
O=C(COC(=O)/C=C/c1cccs1)Nc1ccccc1Cl | -5%[46.1 µM] | 1 | 25% | 7%[46.1 µM] | -2 | 31% | ·
Cc1ccc2c(c1)N(C(=O)CCC(=O)N1CCN(c3ccccn3)CC1)CCO2 | · | -1 | ? | · | 5 | 32% | ·
CCC(=O)Nc1ccc(C(=O)NNC(=O)c2ccccc2)cc1 | · | 1 | 40% | · | 32* | 29% | 1%
Cc1nc(N2CCN(C(=O)c3ccco3)CC2)nc2c1C(=O)CCC2 | -16%[46.1 µM] | 15 | 94% | 10%[46.1 µM] | 36* | ? | ?
Cc1csc(CNc2ncnc3ccc(-c4ccc5c(ccn5C)c4)cc23)c1 | · | · | 3.7µM* | · | · | 5.9µM* | · | CLK4 cf ADPGlo=14µM*;CLK4 ADP FP=40µM*
Cc1ccc(OCCC(=O)Nc2ccc3c(c2)OCCCO3)cc1 | 4% | · | 58% | 4% | · | 32% | ·
SMILES | Lassa entry inh | CHX counter-1 | Pf growth 48h | MARV entry inh | Shiga toxin inh | Pf growth 96h | CHX counter-2 | others
NCC(=O)Nc1ccc(Br)cc1 | -17%[46.1 µM] | -2 | ? | ? | -15 | 13% | ·
Cc1cc(C)c(S(=O)(=O)N2CCCC2)c(C)c1 | 1%[46.1 µM] | -1 | 4% | -6%[46.1 µM] | -9 | -23% | ·
CCC(C(=O)OC)n1cnc2c(cnn2-c2ccc(F)cc2)c1=O (stereo unspecified) | 3%[46.1 µM] | · | · | 8%[46.1 µM] | · | · | ·
CC(C)CNC(=O)c1noc2c1CCCC2 | · | 9 | 42% | 7% | 51* | 66% | -1%
O=C(Cc1ccc(F)cc1)Nc1cccc2cccnc12 | -5% | -3 | 15% | -7% | 36* | -15% | 5%
COc1ccc2cc(C(=O)C3CCCN(C(=O)c4cc(=O)n(C)c(=O)n4C)C3)ccc2c1 (stereo unspecified) | 12% | -2 | ? | -19%[46.1 µM] | -9 | 0% | ·
Cc1ccccc1Nc1nc(N)nc(CN(C)c2ccccc2)n1 | 0% | 18 | -16% | 6% | 49 | · | ·
CCCN(CCC)S(=O)(=O)c1nc2nc(C)cc(C)n2n1 | 1%[46.1 µM] | 0 | 10% | 6%[46.1 µM] | 9 | 16% | ·
COc1ccccc1NC(=O)NC(N)=O | 2% | 3 | 21% | 15% | -2 | · | ·
NC(=O)Cc1nc(-c2ccc([N+](=O)[O-])cc2)cs1 | 1%[46.1 µM] | 7 | 38% | -1%[46.1 µM] | 1 | 39% | ·
CCCCn1c(N)c(N(CCOC)C(=O)c2cc(-c3ccc(OC)c(OC)c3)nc3ccccc23)c(=O)[nH]c1=O | -15% | · | ? | -3% | · | -6% | ·
N#Cc1ccc(N=c2ssnc2Cl)cc1 | 10% | 2 | 43% | 0% | 28* | 12µM*! | 0%
Cc1cc(C(=O)COC(=O)CNS(=O)(=O)c2ccc3ccccc3c2)c(C)n1-c1ccccc1 | -1% | 10 | 20% | ? | + | 57% | 5%
CCC(=O)N1CCN(c2ccc(NC(=O)c3ccccc3)cc2)CC1 | · | 10 | 12% | · | 47* | 17% | ?
O=c1[nH]c(=O)n(Cc2ccco2)c2c1C(C(F)(F)F)(C(F)(F)F)N=C(c1ccc(F)cc1)N2 | ? | 5 | ? | ? | 67* | · | -1%
COCCN(CCOC)S(=O)(=O)c1ccc(C(=O)Nc2nc(-c3ccccc3)c(C(=O)c3ccccc3)s2)cc1 | -10% | -3 | -4% | ? | -1 | 3% | ·
C=CCn1c(=N)n(CC(=O)c2cccc([N+](=O)[O-])c2)c2ccccc21 | ? | 20 | ? | 0% | 20 | ? | ·
CC(=O)c1ccc(NC(=O)/C=C/c2ccc(C)cc2)cc1 | 2% | 7 | -4% | 6% | 48 | 31% | ·
Cc1nc(NC(=O)c2ccc(Cl)cc2)nc2cc3c(cc12)OCO3 | 6% | -4 | 18% | 29% | 14 | 19% | ·
CCOC(=O)c1c(-c2ccccc2)oc2ccc(O)c(CN(C)C)c12 | -29% | -3 | · | ? | -7 | ? | ·
